Screening data deposited in PubChem by several laboratories.
E coli growth-1: blocks Escherichia coli growth; OD600, 23 h; stronger effect = lower value; OD600 absorbance (test concentration not listed); 330,000 compounds, 0.21% hits; AID 1053175;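 active = OD600 absorbance below the run mean of sample wells minus 3.6 SD, in any replicate, cut at about 0.56 in these data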
Tat export inh: inhibitors of E. coli Tat protein transport. E. coli MC4100 TorA-mCherry Tat export, fluorescence. inhibition, % at 10 µM. 340,000 compounds, 0.036% hits;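 active = mean replicate inhibition at least 50% and at least half of replicates individually reaching 50%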;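 note: exported cargo escapes ClpAP degradation while cytoplasmic cargo is degraded and loses fluorescence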
AddAB inh: less growth of phage-infected E. coli with AddAB; E. coli expressing H. pylori AddAB, absorbance growth; inhibition, % at 11.9 µM; 330,000 compounds, 0.29% hits; AID 435030; in the data active = inhibition above about 12%
phage Ecoli inh: E. coli growth loss with phage present. growth absorbance. inhibition, % at 11.9 µM. 360,000 compounds, 0.26% hits. AID 651602; in the data active = inhibition above about 11%
E coli growth-2: reduces bacterial viability in AddAB counter-screen; inhibition, % at 11.9 µM; 330,000 compounds, 0.27% hits; E. coli V3065 growth, OD600 absorbance, 18 h; AID 449728;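 active = inhibition above the campaign's mean inhibition across all tested compounds plus 3 SD, cut at about 9.9% in these data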;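 note: uninfected addAB+ strain grown without phage in ampicillin broth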
AddAB conf: confirmation screen: growth loss of phage-infected E. coli expressing H. pylori AddAB; E. coli V3065 expressing H. pylori AddAB, T4 phage, OD; T4 phage with gene 2 nonsense mutations; shares compounds with AddAB inh; 880 compounds, 64% hits; inhibition, % at 11.9 µM;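 active = mean inhibition above a set limit taken from the earlier primary screen, cut at about 13% in these data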;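 note: higher means less bacterial growth since AddAB block lets phage replicate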
RecBCD counter: reduces growth of phage-infected RecBCD+ E. coli, AddAB inhibitor counter-screen; shares compounds with AddAB inh; E. coli V66 + mutant T4 phage, OD growth; inhibition, % at 11.9 µM; 880 compounds, 73% hits; AID 488955;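 active = mean inhibition above the mean of solvent-only control wells plus 3 SD, cut at about 4% in these data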;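 note: optical density read after an 18 h incubation at 37 °C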
bact viab count: reduces bacterial viability, AddAB inhibitor counter-screen; shares compounds with AddAB inh; 880 compounds, 35% hits; AID 488956; inhibition, % at 11.9 µM; absorbance (AddAB counterscreen); in the data active = inhibition above about 25%
Each line names hits and unclear results; the compound was inactive in the other large screens (follow-up assays come after a bar, where shown). The list is not random: actives were taken first. Their share in the collection is about 0.5%.

COc1ccc(C=Nn2c(SC)nnc2-c2ccccc2)c(OC)c1OC	none (no result: Tat export inh, AddAB inh, phage Ecoli inh, E coli growth-2)
CN(Cc1ccccc1)C(=O)COC(=O)C1=NNC(=O)CC1	none
COc1ccc(CNC(=O)CSc2nnc(C3CC3)n2C2CC2)cc1	none
S=C(NCCCc1ccccc1)Nc1ccc(Cl)cc1	AddAB inh 12.3 | AddAB conf inactive | RecBCD counter 11.6 | bact viab count inactive
CC[n+]1c(C)sc2c3ccsc3ccc21	none
CCOc1ccc(Nc2nc(NCC3CCCO3)c3ccccc3n2)cc1 (stereo not drawn)	E coli growth-1 0.49
O=C(CN1C(=O)COc2ccccc21)N1CCc2ccccc21	none
COC(=O)c1ccc(NC(=O)Nc2ccc(F)cc2)cc1	E coli growth-1 0.51
Cc1cn(C2CC(O)C(O)C(CO)O2)c(=O)[nH]c1=O (stereo not drawn)	none (no result: E coli growth-1, Tat export inh, AddAB inh, E coli growth-2)
CC1C(C#N)=C(N)OC2=C1C(=O)CC(c1ccccc1)C2 (stereo not drawn)	AddAB inh 97.1, E coli growth-2 73.5 | AddAB conf inactive | RecBCD counter inactive | bact viab count inactive
COc1ccccc1Nc1nc(NCc2ccco2)c2ccccc2n1	none (no result: Tat export inh)
CCN(C(=O)COc1ccccc1C(=O)NCc1ccccc1)C1CCS(=O)(=O)C1 (stereo not drawn)	none
O=C1NCCO1	AddAB inh 100.2, E coli growth-2 101.4 (no result: E coli growth-1) | AddAB conf inactive | RecBCD counter inactive | bact viab count inactive
Fc1cccc(C2NN=C(c3ccccc3)S2)c1 (stereo not drawn)	none
O=C(NCCCNCCCNC(=O)c1ccc(/C=N/O)nc1)c1ccc(/C=N/O)nc1	AddAB inh 19.5, E coli growth-2 11.7 (no result: E coli growth-1) | AddAB conf inactive | RecBCD counter inactive | bact viab count inactive
CCn1cc(C(=O)O)c(=O)c2cnc(N3CCN(C(=S)Nc4ccccc4)CC3)nc21	E coli growth-1 0.444, AddAB inh 98.0, E coli growth-2 49.7 | AddAB conf inactive | RecBCD counter inactive | bact viab count inactive
COc1ccc(S(=O)(=O)N(Cc2ccc(OC)c(OC)c2)Cc2ccco2)cc1	none
Oc1ccc(N=Nc2c(O)ccc3ccccc23)cc1	AddAB inh 13.3, E coli growth-2 12.8 | AddAB conf 60.2 | RecBCD counter inactive | bact viab count inactive
C/C=C1\NC(=O)[C@H](CC(N)=O)N(C)C(=O)C([C@@H](C)O)NC(=O)C(CCCc2ccc(OC)cc2)NC(=O)[C@H](C(C)C)NC(=O)/C(=C\C)NC(=O)[C@H](O)[C@@H](C[C@@H](O)CCCCCCC)NC(=O)[C@H](C)NC(=O)CN(C)C(=O)[C@H](CCC(N)=O)NC1=O (stereo partly drawn)	E coli growth-1 0.52 (no result: AddAB inh, E coli growth-2)
Cn1cc([C@]2(O)C(=O)N(c3ccccc3)c3ccccc32)c2ccccc21	none (no result: E coli growth-1, Tat export inh, AddAB inh, E coli growth-2)
CCOC(=O)CC1C(C(=O)OCC)ON2OC(C(=O)OC)C(C(=O)OCC)C12 (stereo not drawn)	AddAB inh 46.4, E coli growth-2 21.0 | AddAB conf inactive | RecBCD counter inactive | bact viab count inactive
CCCCCCCCCCCCCCCC[n+]1ccc(C=NO)cc1	E coli growth-1 0.4 (no result: Tat export inh, AddAB inh, phage Ecoli inh, E coli growth-2)
O=C(NCc1ccc2c(c1)OCO2)Nc1cccc(Cl)c1	none
O=C(CSc1ncnc2nc[nH]c12)c1ccc(Cl)cc1	AddAB inh 19.6 | AddAB conf 16.6 | RecBCD counter inactive | bact viab count inactive
O=Cc1c(-c2ccc(F)cc2)nc2ccccn12	AddAB inh 97.6, E coli growth-2 97.0 | AddAB conf inactive | RecBCD counter inactive | bact viab count inactive
CCN1C(=O)/C(=C\N2CCN(C)CC2)SC1=S	none (no result: E coli growth-1)
Cc1ccc(S(=O)(=O)N(C)C)cc1NC(=O)CCNC(=O)c1ccccc1Cl	none
CCCNC(=O)c1ccc2c(=O)c(O)c(-c3ccc(F)cc3)[nH]c2c1	AddAB inh 17.8, E coli growth-2 15.4 (no result: phage Ecoli inh) | AddAB conf inactive | RecBCD counter 13.3 | bact viab count inactive
CC(=NNC(=O)c1ccccc1Cl)c1ccccn1	none (no result: Tat export inh, AddAB inh, phage Ecoli inh, E coli growth-2)
Cc1ccc(Nc2cc(C)c3c(O)cccc3n2)cc1C	E coli growth-1 0.503
CCOC(=O)C1=C(C)NC2=C(C(=O)c3ccccc32)C1c1ccc([N+](=O)[O-])o1 (stereo not drawn)	AddAB inh 25.9, E coli growth-2 12.5 | AddAB conf 32.3 | RecBCD counter inactive | bact viab count inactive
CCOCCn1c(CN(C)Cc2ccccc2)nc2c1c(=O)n(C)c(=O)n2C	AddAB inh 100.0, E coli growth-2 100.1 | AddAB conf inactive | RecBCD counter inactive | bact viab count inactive
CCN1C(=Cc2ccc3ccccc3[n+]2CC)Sc2cc(C)ccc21	E coli growth-1 0.36 (no result: Tat export inh, AddAB inh, phage Ecoli inh, E coli growth-2)
Cc1ccc(S(=O)(=O)CC(=O)Nc2ncc([N+](=O)[O-])s2)cc1	none
CCN1/C(=C/c2ccc3cccc(C)c3[n+]2CC)Sc2ccccc21	E coli growth-1 0.46
CCOC(=O)c1cn(CC)c2ccc(Br)cc2c1=O	none
O=[N+]([O-])c1ccc(C=Nc2cccc3ccccc23)s1	E coli growth-1 0.51 (no result: phage Ecoli inh)
COC(CNc1ncnc2sc(-c3ccccc3)cc12)OC	Tat export inh 58
